These results are taken from PubChem BioAssay.

Assay [1] can be described thus: antimalarial activity against Dd2 strain (AID 2302;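 active = growth inhibition above 50% at the single 2 µM test dose, taken to imply half-maximal potency below 2 µM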;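 also: 0% = DMSO untreated growth and 100% = chloroquine plus artemisinin killed control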). The conditions noted are these: P. falciparum Dd2 in RBCs, LDH growth readout, 72 h; at 2 µM; active compounds read high.
The nature of assay [2]: human hepatoma cell viability loss – ATP luminescence, cytotoxicity control for P. falciparum antimalarial project, primary screen (AID 2303;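 active = inhibition above 50%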;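 also: 0% = DMSO wells and 100% = digitonin-killed cells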). The conditions noted are these: HepG2 viability, 24-48 h, at 10 µM, active compounds read high.
The target in assay [3] is L-lactate dehydrogenase (Plasmodium falciparum (isolate CDC / Honduras)) (UniProt Q27743). In words: PfLDH activity inhibition – cell lysate, 3D7 strain, counter-screen for P. falciparum growth inhibition project (AID 2304).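 Also: 0% = vehicle and 100% = reference inhibitor.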 To be noted: P. falciparum 3D7 crude extract, LDH APAD/NBT absorbance; at 2 µM; active compounds read high. (In general: Counterscreens check selectivity or assay interference.)

Assay [4] in a line: inhibition of 3D7 malaria parasite growth – strain 3D7 (AID 2306).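 Also: 0% = DMSO wells and 100% = chloroquine plus artemisinin control wells.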 The conditions noted are these: P. falciparum 3D7 erythrocytic growth, LDH absorbance, 72 h; at 2 µM; active compounds read high.
Assay [5] deals with Calcium-dependent protein kinase 1 (Plasmodium falciparum (isolate 3D7)) (UniProt P62344). In words: PfCDPK1 kinase inhibitors, biochemical, TCAMS library (AID 1159585; cut-off not given, nearly all actives have IC50 up to about 0.98 µM;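 also: inhibitors leave more ATP so luminescence rises with inhibition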). The conditions noted are these: recombinant PfCDPK1, Kinase-Glo ATP depletion luminescence.
Assay [6] deals with Plasmodium falciparum protein kinase 6 (PK6, PF3D7_1337100) (UniProt Q8IDW1). Description: PfPK6 kinase inhibitors, biochemical, TCAMS library (AID 1159586). The conditions noted are these: recombinant PfPK6, Kinase-Glo ATP depletion luminescence.
Assay [7] has as its target Protein kinase 7 (PK7), Plasmodium falciparum 3D7 (PF3D7_0213400) (UniProt Q7YTF7). Description: inhibition of Plasmodium PK7 catalytic activity – biochemical, TCAMS antimalarial set, Kinase-Glo luminescence (AID 1159587). The conditions noted are these: recombinant PfPK7, Kinase-Glo ATP depletion luminescence. (In general: In Kinase-Glo more light means more ATP remaining.)

The target of assay [8] is Calcium-dependent protein kinase 4 (Plasmodium falciparum (isolate 3D7)) (UniProt Q8IBS5). Description: PfCDPK4 kinase inhibitors, biochemical, TCAMS library (AID 1159588; cut-off not given, nearly all actives have IC50 up to about 0.91 µM). To be noted: recombinant PfCDPK4, Kinase-Glo ATP depletion luminescence.

Each structure is given as a SMILES string. Values without a mark were called inactive. For some assays here: Measured potencies and affinities stand elsewhere. Active and inactive are the calls of the source. Unless noted, no rule for the calls is given here.

L-lactate dehydrogenase (Plasmodium falciparum (isolate CDC / Honduras)), sequence (Q27743 whole entry, looked up): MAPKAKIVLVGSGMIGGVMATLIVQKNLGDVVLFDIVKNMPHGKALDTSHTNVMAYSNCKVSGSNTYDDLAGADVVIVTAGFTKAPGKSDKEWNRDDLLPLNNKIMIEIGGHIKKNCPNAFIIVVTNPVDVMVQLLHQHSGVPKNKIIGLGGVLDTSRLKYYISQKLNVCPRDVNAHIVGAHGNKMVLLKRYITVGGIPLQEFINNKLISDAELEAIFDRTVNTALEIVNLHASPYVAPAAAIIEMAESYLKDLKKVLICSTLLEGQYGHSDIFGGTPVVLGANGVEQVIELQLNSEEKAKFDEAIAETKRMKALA
Protein kinase 7 (PK7), Plasmodium falciparum 3D7 (PF3D7_0213400), sequence (Q7YTF7 1-343): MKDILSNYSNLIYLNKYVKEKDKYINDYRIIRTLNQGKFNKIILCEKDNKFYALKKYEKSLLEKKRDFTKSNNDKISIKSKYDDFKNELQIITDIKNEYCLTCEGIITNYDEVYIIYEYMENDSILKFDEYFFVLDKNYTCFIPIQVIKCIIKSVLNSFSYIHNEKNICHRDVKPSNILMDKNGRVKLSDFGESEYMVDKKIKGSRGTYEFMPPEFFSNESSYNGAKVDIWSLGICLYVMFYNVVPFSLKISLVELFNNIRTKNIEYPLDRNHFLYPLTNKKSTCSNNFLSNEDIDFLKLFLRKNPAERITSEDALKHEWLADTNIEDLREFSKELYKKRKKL
Calcium-dependent protein kinase 4 (Plasmodium falciparum (isolate 3D7)), sequence (Q8IBS5 whole entry, looked up): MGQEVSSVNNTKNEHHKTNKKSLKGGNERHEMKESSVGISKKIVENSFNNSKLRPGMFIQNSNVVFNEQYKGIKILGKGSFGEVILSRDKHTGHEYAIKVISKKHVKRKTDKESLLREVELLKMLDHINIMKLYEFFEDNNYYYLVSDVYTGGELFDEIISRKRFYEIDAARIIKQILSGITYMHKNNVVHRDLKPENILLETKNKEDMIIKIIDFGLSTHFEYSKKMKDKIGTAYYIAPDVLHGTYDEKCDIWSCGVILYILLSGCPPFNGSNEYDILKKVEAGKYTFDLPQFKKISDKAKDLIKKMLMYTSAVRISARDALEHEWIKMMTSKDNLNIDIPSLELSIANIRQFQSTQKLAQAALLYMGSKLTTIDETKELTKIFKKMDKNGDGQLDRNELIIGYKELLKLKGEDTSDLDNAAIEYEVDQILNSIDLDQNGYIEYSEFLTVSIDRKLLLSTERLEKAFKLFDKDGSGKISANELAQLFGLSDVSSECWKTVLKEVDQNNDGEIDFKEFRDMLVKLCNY
Plasmodium falciparum protein kinase 6 (PK6, PF3D7_1337100), sequence (Q8IDW1 1-305): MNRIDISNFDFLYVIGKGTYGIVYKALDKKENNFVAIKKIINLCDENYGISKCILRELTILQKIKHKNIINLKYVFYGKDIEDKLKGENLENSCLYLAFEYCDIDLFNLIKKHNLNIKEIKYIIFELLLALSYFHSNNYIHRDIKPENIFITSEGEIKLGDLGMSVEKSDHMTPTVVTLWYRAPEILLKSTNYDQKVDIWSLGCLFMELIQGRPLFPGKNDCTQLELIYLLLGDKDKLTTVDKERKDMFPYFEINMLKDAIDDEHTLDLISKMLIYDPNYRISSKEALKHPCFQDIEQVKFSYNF
Calcium-dependent protein kinase 1 (Plasmodium falciparum (isolate 3D7)), sequence (P62344 whole entry, looked up): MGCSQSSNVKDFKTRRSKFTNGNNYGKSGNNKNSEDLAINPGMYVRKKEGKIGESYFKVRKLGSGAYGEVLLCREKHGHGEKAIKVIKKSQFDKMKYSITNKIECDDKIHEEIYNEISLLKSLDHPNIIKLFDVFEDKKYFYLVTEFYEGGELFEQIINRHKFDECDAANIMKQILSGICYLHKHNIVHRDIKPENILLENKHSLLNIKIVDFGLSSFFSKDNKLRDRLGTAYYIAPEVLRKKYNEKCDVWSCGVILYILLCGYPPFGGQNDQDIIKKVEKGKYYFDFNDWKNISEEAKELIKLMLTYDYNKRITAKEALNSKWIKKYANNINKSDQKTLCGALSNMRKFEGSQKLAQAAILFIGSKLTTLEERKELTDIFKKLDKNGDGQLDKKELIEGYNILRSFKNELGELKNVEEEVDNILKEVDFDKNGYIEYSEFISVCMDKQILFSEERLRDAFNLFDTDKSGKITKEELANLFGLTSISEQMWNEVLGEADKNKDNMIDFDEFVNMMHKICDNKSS

Regarding `COc1ccc(-c2cccc(NC(=O)c3ccccc3)c2)cc1CN1CCCN(C)CC1`, the growth inhibition in assay [1] was 25%; in assay [4], 98% (active). Besides, the inhibition in assay [2] is 22%; in assay [3], -7%. Further, the result in assay [5], in assay [6], in assay [7] and in assay [8] was inactive.

With `O=C(NCCCCN1CCC(c2ccc3c(c2OCc2ccncc2)CCCC3)CC1)c1ccc(-c2ccc(C(F)(F)F)cc2)cc1`, the growth inhibition was 92% (active) in assay [1] and 101% (active) in assay [4]. Moreover, the inhibition is 96% (active) in assay [2] and 3% in assay [3]. Further, the outcome in assay [5], in assay [6], in assay [7] and in assay [8] was inactive.

On to `COc1cccc(-c2cccc(-c3ccc(NC(=O)c4ccc([N+](=O)[O-])o4)cc3)n2)c1`, for which the values for the growth inhibition in assay [1] and in assay [4] were 94% (active) and 97% (active), respectively. For the same compound, the values for the inhibition in assay [2] and in assay [3] were 98% (active) and 6%, respectively. Further, the outcome in assay [5], in assay [6], in assay [7] and in assay [8] was inactive.

Take `Cc1cccc(-c2cccc3c(NC(=O)N4CCc5cc6nccc(N7CCN8CCC[C@H]8C7)c6cc54)cccc23)n1`: the growth inhibition was 68% (active) in assay [1] and 94% (active) in assay [4]. Also, the inhibition was 14% in assay [2] and -6% in assay [3]. For the same compound, the result in assay [5], in assay [6], in assay [7] and in assay [8] was inactive.

For the compound `Cc1cccn2c(=O)c3cc(C(=O)NCc4cccnc4)c(=N)n(CCc4ccccc4)c3nc12`, the growth inhibition in assay [1] was 38%; in assay [4], 99% (active). For the same compound, the inhibition in assay [2] and in assay [3] was -2% in each case. In addition, the result in assay [5], in assay [6], in assay [7] and in assay [8] was inactive.

Consider `Nn1c(=O)oc2ccc(Cl)cc2c1=O`, for which the growth inhibition in assay [1] was 96% (active); in assay [4], 97% (active). For the same compound, the inhibition in assay [2] was 4%; in assay [3] it was -5%. The outcome in assay [5], in assay [6], in assay [7] and in assay [8] was inactive.

Turning to `O=C(Nc1cccc(-c2ccc(CN3CCC(O)CC3)cc2)c1)c1cccc(Cl)c1`, the growth inhibition is 2% in assay [1] and 96% (active) in assay [4]. For the same compound, the results for the inhibition in assay [2] and in assay [3] were 11% and -11%, respectively. The outcome in assay [5], in assay [6], in assay [7] and in assay [8] was inactive.

With `Cc1cc(N[C@@H](CC(C)C)C(=O)NC2CCCC2)nc(NCc2ccccc2C)n1`, the growth inhibition in assay [1] was 44%; in assay [4] it was 98% (active). The inhibition in assay [2] is 2%; in assay [3], -3%. In addition, the outcome in assay [5], in assay [6], in assay [7] and in assay [8] was inactive.

For `Cc1cccc2[nH]c(-c3ccc(-c4ccc(CN5CCN(c6ccncc6)CC5)cc4)cc3)nc12`, the values for the growth inhibition in assay [1] and in assay [4] were 100% (active) and 102% (active), respectively. For the same compound, the inhibition was 98% (active) in assay [2] and 3% in assay [3]. The result in assay [5], in assay [6], in assay [7] and in assay [8] was inactive.

For `COc1ccc2nccc(N(C)CC3(O)CCC(NCc4ccc5c(n4)NC(=O)CS5)CC3)c2n1` (configuration not stated), the growth inhibition in assay [1] is 23%; in assay [4], 98% (active). Moreover, the results for the inhibition in assay [2] and in assay [3] were 1% and -1%, respectively. The result in assay [5], in assay [6], in assay [7] and in assay [8] was inactive.

Regarding `CC(C)N1CCN(C(CN2CCN(CCCOc3ccc(-c4ccccc4)cc3)CC2)c2ccc(F)cc2)CC1` (configuration not stated), the growth inhibition in assay [1] and in assay [4] was 100% (active) throughout. For the same compound, the inhibition was 100% (active) in assay [2] and -2% in assay [3]. In addition, the outcome in assay [5], in assay [6], in assay [7] and in assay [8] was inactive.

In the case of `CN(C)CCCNc1c2ccccc2nc2ccccc12`, the growth inhibition in assay [1] was 4%; in assay [4], 91% (active). The inhibition in assay [2] was 31%; in assay [3] it was -3%. Moreover, the result in assay [5], in assay [6], in assay [7] and in assay [8] was inactive.

On to `O=C(N[C@H]1CCN(Cc2ccc(OCCN3CCNCC3)c(Br)c2)C1)c1ccc(Cl)c(Cl)c1`, for which the growth inhibition in assay [1] is 36%; in assay [4] it was 101% (active). In addition, the inhibition in assay [2] was 69% (active); in assay [3], 5%. Also, the result in assay [5], in assay [6], in assay [7] and in assay [8] was inactive.

Consider `CN(C)CC1c2[nH]c3ccccc3c2CCN1C(=O)Nc1ccc(Cl)c(Cl)c1` (configuration not stated), for which the growth inhibition in assay [1] is 32%; in assay [4], 90% (active). Moreover, the inhibition in assay [2] was 99% (active); in assay [3] it was -6%. For the same compound, the result in assay [5], in assay [6], in assay [7] and in assay [8] was inactive.

For `CCN(CCNC(=O)C1CCN(c2cc(-c3cccc(C)c3)ncn2)CC1)Cc1ccccc1`, the growth inhibition in assay [1] was 72% (active); in assay [4] it was 83% (active). Moreover, the inhibition was 24% in assay [2] and 2% in assay [3]. In addition, the result in assay [5], in assay [6], in assay [7] and in assay [8] was inactive.

For the compound `CC[C@H](C)CNC(=O)c1cncc(-c2ccc(CNCCOc3ccccc3)cc2)c1`, the results for the growth inhibition in assay [1] and in assay [4] were 0% and 90% (active), respectively. For the same compound, the inhibition in assay [2] is 7%; in assay [3] it was 3%. Besides, the result in assay [5], in assay [6], in assay [7] and in assay [8] was inactive.

As to `CN(C(=O)NCCc1ccccc1)C1CCN(CCCCCNC(=O)/C=C/c2ccc(Cl)c(Cl)c2)CC1`, the growth inhibition in assay [1] was 11%; in assay [4], 93% (active). Further, the inhibition in assay [2] was 43%; in assay [3], -7%. Besides, the outcome in assay [5], in assay [6], in assay [7] and in assay [8] was inactive.

Consider `CC(C)COc1cc(C(=O)Nc2cnc3ccccc3c2)ccc1[N+](=O)[O-]`, for which the growth inhibition was 56% (active) in assay [1] and 97% (active) in assay [4]. Moreover, the values for the inhibition in assay [2] and in assay [3] were 19% and -1%, respectively. Also, the outcome in assay [5], in assay [6], in assay [7] and in assay [8] was inactive.

For the compound `Fc1ccc(Nc2ccnc3cc(-c4ccc(CNCCN5CCOCC5)o4)ccc23)c(Cl)c1`, the growth inhibition was 99% (active) in assay [1] and 100% (active) in assay [4]. Moreover, the values for the inhibition in assay [2] and in assay [3] were 34% and -1%, respectively. In addition, the result in assay [5], in assay [6], in assay [7] and in assay [8] was inactive.

One may read the inhibition as the change of the read-out against control, counted positive when it falls.
